The values below come from PubChem BioAssay (NCATS).

In one test the target is Furin (Homo sapiens) (UniProt P09958). The experiment in a line: Furin counterscreen qHTS for Zika virus inhibitors (AID 1347149). Further: nearly all actives have a fitted effect of over 70% in size. Further: potency means the concentration at half of the fitted maximal effect. In short, it runs like this:
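Fluorogenic cleavage of BOC-RVRR-AMC (2 microM final, Km ~15 µM) was monitored (ex 340, em 450 nm) at 37C after 15 min RT preincubation of 5 nM furin with compounds in HEPES pH 7.0 buffer with CaCl2 and Triton X-100. Percent inhibition was fitted to a 4-parameter Hill curve.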

In test [1] the test system is Zika virus NS2B-NS3 protease (linked construct). Briefly: Confirmatory screen NINDS AMC qHTS for Zika virus inhibitors (AID 1347152). Further: nearly all actives have a fitted effect of over 70% in size. Further: potency means the concentration at half of the fitted maximal effect. In short, it runs like this:
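Enzyme (1 nM, linked construct) was preincubated with compound for 15 minutes at room temperature in 10 mM Tris-HCl pH 8.0 with 0.01% Tween 20. Bz-Nle-Lys-Arg-Arg-AMC was then added to 10 microM, and AMC fluorescence was recorded immediately and after 15 minutes.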

In test [2] the test system is Zika virus NS2B-NS3 protease (unlinked complex). Briefly: Confirmatory screen GU AMC qHTS for Zika virus inhibitors (AID 1347153). Further: nearly all actives have a fitted effect of over 70% in size.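 On Potency: enzyme at 25 nM with substrate at 10 µM below its Km of 18.3 µM; potency means the concentration at half of the fitted maximal effect.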 In short, it runs like this:
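Compounds were preincubated 15 min at room temperature with 25 nM noncovalent NS2B-NS3 protease at pH 8.0; AMC substrate added at 10 microM and 15-min fluorescence gain (340/450 nm) converted to percent inhibition, fitted 4-parameter.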

Test [3] can be described thus: ZIKV-mCherry secondary qHTS for Zika virus inhibitors (AID 1347158). Further: top concentration of the series differs between compounds. In short, it runs like this:
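Vero cells, 5,000/well, plated overnight at 37 °C, then compound added and infected with recombinant ZIKV-mCherry at MOI 1 for 48-72 h. PFA-fixed, Hoechst nuclear stain, high-content imaging; cells with mCherry intensity above 450 RFU scored infected, reported as percent infection.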

Test [4] has as its system Zika virus NS2B-NS3 protease (linked). Briefly: 384 well plate NINDS AMC confirmatory qHTS for Zika virus inhibitors (AID 1347163). Further: nearly all actives have a fitted effect of over 50% in size. Further: potency means the concentration at half of the fitted maximal effect. The gist of the method:
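Linked protease 5/30/60 nM final; cpds up to 1 mM final, ~15 min preinc. Substrate Ac-VKTGKR-AMC 30 microM final. RT, dark, 25 min; FI ex 355/em 460; normalized to no-enzyme/no-inhibitor ctrls.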

Test [5] concerns Zika virus NS2B-NS3 protease (linked construct). The experiment in a line: 384 well plate NINDS Rhodamine confirmatory qHTS for Zika virus inhibitors (AID 1347164).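 Further: fluorescence from protease cleavage of Ac-LKRR-rhodamine 110 substrate; nearly all actives have a fitted effect of over 65% in size.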 Further: potency means the concentration at half of the fitted maximal effect. In short, it runs like this:
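Enzyme (final 5/30/60 nM) + cpd (DMSO), ~15 min; add Ac-LKRR-Rd 10 microM final; 25 min RT, dark; FI ex 485/em 538; normalized to no-enzyme, no-inhibitor ctrls; aprotinin intraplate ctrl.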

Test [6] can be described thus: Tertiary RLuc qRT-PCR qHTS assay for Zika virus inhibitors (AID 1347169). Further: nearly all actives have a fitted effect of over 55% in size. Further: potency means the concentration at half of the fitted maximal effect. In short, it runs like this: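 Vero, 1,000 cells/well, o/n 37 C; cpd pinned in DMSO; ZIKV-RLuc Cambodian, MOI 1-2, 48-72 h 37 C; live-cell RLuc substrate, lum read at 1-1.5 h.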
The test system of test [7] is Zika virus NS2B-NS3 protease (unlinked). The experiment in a line: Optimization of GU AMC qHTS for Zika virus inhibitors: Unlinked NS2B-NS3 protease assay (AID 1347151). Further: series mostly up to about 52 µM; nearly all actives have a fitted effect of over 80% in size. The gist of the method: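 Unlinked protease (25 nM final); buffer 10 mM Tris-HCl pH 8.0 + 0.01% Tween 20; AMC substrate; 15 min RT, dark; Δfluorescence normalized to no-inhibitor/no-enzyme controls; 4-parameter Hill fit.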

Test [8] is described as follows: Vero cells viability qHTS for Zika virus inhibitors (AID 1347167). The gist of the method:
(§1)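 Compounds were tested in concentration series on cells grown in DMEM containing 4% FBS. After 24 to 48 hours, cellular ATP was measured by luminescence with CellTiter Glo.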

Test [9] in a line: HepG2 cells viability qHTS for Zika virus inhibitors (AID 1347168). In short, it runs like this: as §1

Results filed as inconclusive are left out. Calls of active or inactive are those of the source. The call rests on the fitted dose curve; in most records, active means well fitted curve in the direction sought with a large enough effect; inconclusive means small, poorly fitted or top-dose-only effect, or another doubt; inactive means no such curve, though single readings can be large; an effect the other way counts as inactive or inconclusive.

Sequence of Furin (Homo sapiens) (P09958 whole entry, looked up): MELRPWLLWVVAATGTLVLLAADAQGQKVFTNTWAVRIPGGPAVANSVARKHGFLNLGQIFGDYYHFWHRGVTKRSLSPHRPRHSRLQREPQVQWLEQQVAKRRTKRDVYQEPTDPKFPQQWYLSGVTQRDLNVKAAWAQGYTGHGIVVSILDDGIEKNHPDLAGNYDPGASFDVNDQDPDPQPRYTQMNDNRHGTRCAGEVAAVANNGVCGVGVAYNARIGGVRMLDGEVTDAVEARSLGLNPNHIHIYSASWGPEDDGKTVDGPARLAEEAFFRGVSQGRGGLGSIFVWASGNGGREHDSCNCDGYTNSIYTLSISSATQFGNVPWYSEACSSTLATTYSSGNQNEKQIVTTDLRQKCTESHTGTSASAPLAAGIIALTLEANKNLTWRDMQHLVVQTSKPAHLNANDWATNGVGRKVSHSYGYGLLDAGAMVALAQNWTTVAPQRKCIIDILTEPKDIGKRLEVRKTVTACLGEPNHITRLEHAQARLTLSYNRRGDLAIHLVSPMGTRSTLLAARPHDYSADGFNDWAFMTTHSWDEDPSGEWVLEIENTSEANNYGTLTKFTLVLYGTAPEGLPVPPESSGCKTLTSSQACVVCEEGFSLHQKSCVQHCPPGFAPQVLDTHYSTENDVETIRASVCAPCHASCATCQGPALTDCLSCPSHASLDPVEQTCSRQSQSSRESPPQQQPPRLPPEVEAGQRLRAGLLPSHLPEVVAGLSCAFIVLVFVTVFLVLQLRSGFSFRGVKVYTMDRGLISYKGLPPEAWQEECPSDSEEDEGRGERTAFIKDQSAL

As for `CC(=O)NC(CC(C)C)C(=O)NC(CC(C)C)C(=O)NC(C=O)CCCN=C(N)N` (centres undefined), in the test with Furin (Homo sapiens), the Potency entry is “inactive”.
Turning to `O=C(Nc1cccc2ccccc12)O[C@@H]1CO[C@H]2[C@@H]1OC[C@@H]2NS(=O)(=O)c1ccc2ccccc2c1`, the Potency in the test with Furin (Homo sapiens) was 69.8 µM (active). Moreover, the Potency result in test [1] and in test [2] was “inactive” throughout.
Take `O=C(O)Cn1ccc2cc(OCc3cccc(-c4cccc(C(F)(F)F)c4)c3)cnc21`: the Potency in the test with Furin (Homo sapiens) was 63.9 µM (active); in [1], 56.9 µM (active); in [2], 40.3 µM (active); in test [4], 141 µM (active); in [5] it was 28.2 µM (active). Also, in [3], the Potency entry is “inactive”.
In the case of `O=C(O)c1cccc(-c2cc(C(F)(F)F)ccc2Cl)c1`, the Potency result (with Furin (Homo sapiens); in test [1]; in test [2]; in [3]; in test [6]) was “inactive” throughout.
As to `CS(=O)(=O)c1ccc(Nc2ccc3c(c2)OCO3)c([N+](=O)[O-])c1`, the Potency result (with Furin (Homo sapiens); in [1]; in test [2]) was “inactive” in each case.
Take `O=[S+]([O-])([O-])c1ccc2c(c1)cc([S+](=O)([O-])[O-])c1nn(-c3ccc(/C=C/c4ccc(-n5nc6c([S+](=O)([O-])[O-])cc7cc([S+](=O)([O-])[O-])ccc7c6n5)cc4[S+](=O)([O-])[O-])c([S+](=O)([O-])[O-])c3)nc12`: the Potency result (with Furin (Homo sapiens); in test [3]; in test [4]) was “inactive” each time. Moreover, the Potency in [1] was 49.4 µM (active); in test [2], 49.4 µM (active); in [5] it was 11.2 µM (active); in [6] it was 6.58 µM (active).
In the case of `O=C(COc1ccc(F)cc1)Nc1ccccc1C(=O)OCc1cc(=O)n2nc(C3CC3)sc2n1`, in the test with Furin (Homo sapiens), the Potency entry was “inactive”.
Take `COc1ccc(-c2ccnc(N[C@H]3CO[C@H]4[C@@H]3OC[C@@H]4NS(=O)(=O)c3ccc4ccccc4c3)n2)cc1`: the Potency entry (with Furin (Homo sapiens); in [1]; in [2]) was “inactive” in each case.
Take `CCCCCCCCCC(=O)N[C@H](CCCN=C(N)N)C(=O)N[C@@H](C(=O)N[C@H](CCCCN)C(=O)N[C@@H](CCCN=C(N)N)C(=O)CCl)C(C)C`: the Potency in the test with Furin (Homo sapiens) was 0.0891 µM (active).
Consider `Nc1ncnc2c1ncn2[C@@H]1O[C@H](CSCC[C@H](N)C(=O)O)[C@@H](O)[C@H]1O`, for which the Potency result (with Furin (Homo sapiens); in [7]; in [3]; in [4]; in test [5]; in test [8]) was “inactive” each time. The Potency entry in [9] and in [6] was “inactive” each time.
As to `O=C1OC2(c3ccccc31)c1ccc3cc(O)ccc3c1Oc1c2ccc2cc(O)ccc12`, the Potency entry with Furin (Homo sapiens) is “inactive”.
Take `CCOc1ccc(C2C(=O)N(C3CCCCC3)CC(=O)N2Cc2ccc(F)cc2)cc1OC` (centres undefined): the Potency entry (in the test with Furin (Homo sapiens); in test [7]; in test [8]; in [9]) was “inactive” each time. In [6], the Potency is 8.29 µM (active).
